ASM inhibitor – inhibitors of human secretory acid sphingomyelinase; placental ASM, HMU-PC fluorogenic substrate, 60 min; Potency, µM (doses to about 57.5 µM), for inactives: top-dose activity change, negative = inhibition, usual class: inhibitors; 0.006% of 340,000 active; note: potency is the fitted concentration of half-maximal effect
Target sequence (P17405 47-631 limits assumed): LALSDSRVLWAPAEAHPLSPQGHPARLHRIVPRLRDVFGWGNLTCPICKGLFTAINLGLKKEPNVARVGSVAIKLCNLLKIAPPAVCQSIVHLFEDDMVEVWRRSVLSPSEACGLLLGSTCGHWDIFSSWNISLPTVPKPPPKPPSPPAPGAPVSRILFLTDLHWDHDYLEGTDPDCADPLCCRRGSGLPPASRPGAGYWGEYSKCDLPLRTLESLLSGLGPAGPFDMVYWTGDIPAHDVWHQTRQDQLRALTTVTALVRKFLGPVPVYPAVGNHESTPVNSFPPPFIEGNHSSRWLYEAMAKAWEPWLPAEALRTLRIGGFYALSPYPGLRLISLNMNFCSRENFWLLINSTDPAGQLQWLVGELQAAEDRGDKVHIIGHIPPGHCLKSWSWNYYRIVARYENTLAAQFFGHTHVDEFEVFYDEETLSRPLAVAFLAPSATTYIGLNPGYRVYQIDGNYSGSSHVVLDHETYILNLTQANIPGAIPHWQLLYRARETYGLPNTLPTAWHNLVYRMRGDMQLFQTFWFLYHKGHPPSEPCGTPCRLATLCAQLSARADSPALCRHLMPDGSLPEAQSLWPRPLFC
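Human placenta-derived ASM preincubated with compound 10 min at room temperature, then reacted with 9 uM (final) fluorogenic HMU-PC substrate for 60 min at 37 C. Stop solution raises pH to 10; fluorescence read at Ex 386/Em 447 nm.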
DT40 TDP1 CPT – DT40-hTDP1 cell growth loss with CPT. chicken DT40 Tdp1-/-;hTDP1 cells + 20 nM CPT, ATP luminescence, 48 h. Potency, µM (highest dose often 46.2 µM), without a hit: at the top dose activity change, negative = growth inhibition, hits mostly inhibitors. 12% of 420,000 active. AID 686979; note: potency is the fitted concentration of half-maximal effect; % is set by controls: 0 for no effect and ±100 for the full control effect; nearly all actives have a fitted effect of over 55% in size
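Cell growth measured by CellTiter-Glo luminescence after a minimum 48 h, 37 C compound exposure with 20 nM CPT in Tdp1-knockout DT40 cells stably expressing hTDP1, seeded 400/well; qHTS titration format.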
TGFb SMAD3 inh – inhibitors of TGF-b signaling; HepG2 CAGA-GFP TGF-b/SMAD3 reporter, GFP fluorescence, 18 h; TGF-beta stimulated, 500 pg/mL final; Potency, µM (highest dose often 46.1 µM), for the others: at the highest dose activity, negative = inhibition, actives largely listed as inhibitors; 1.2% of 410,000 active; AID 588855; note: potency is the fitted concentration of half-maximal effect; % is set by controls: 0 for no effect and ±100 for the full control effect; nearly all actives have a fitted effect of over 65% in size
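HEPG2 CAGA-GFP reporter cells (1000/well, DMEM with 1% FBS) received compounds, then recombinant TGF-beta at 500 pg/mL final for 18 hours at 37 degrees C. Per-cell GFP summed per well was normalised to unstimulated and stimulated DMSO controls before curve fitting.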
TDP1 cell noCPT – qHTS for Inhibitors of human tyrosyl-DNA phosphodiesterase 1 (TDP1): qHTS in cells in absence of CPT | DT40 Tdp1-/- hTDP1 cells, no CPT, ATP luminescence, 48 h | Potency, µM (series often up to 46.2 µM), for the others: top-dose activity change, negative = growth inhibition, most hits filed as inhibitors | 15% of 420,000 active; note: potency is the fitted concentration of half-maximal effect; % is set by controls: 0 for no effect and ±100 for the full control effect; nearly all actives have a fitted effect of over 55% in size
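Compound effects on proliferation are scored in DT40 Tdp1-/-;hTDP1 cells in the absence of CPT. ATP levels (CellTiter-Glo luminescence) are recorded after a ≥48 hr, 37 °C incubation.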
IL1B secr inh – inflammasome signaling inhibition, IL-1 beta readout. THP-1 LPS/ATP IL-1B secretion, AlphaLISA, 16 h; active compounds read low. activity change, % at 57.5 µM. 4.7% of 360,000 active; in the data active = activity change below about -50%; inconclusive = mostly about -30% to -49%; note: % is set by controls: 0 for no effect and ±100 for the full control effect
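THP-1 cells pretreated 1 hr with compounds (up to 57.5 uM final), then stimulated with LPS (250 ng/mL final) plus ATP (1.25 mM final); secreted IL-1B measured by AlphaLISA after 16 hr, decreased signal indicating inhibition.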
HepG2 viability – counter-screen for TGF-b inhibitors: cytotoxicity in HepG2 cells. HepG2 CAGA-GFP viability, ATP luminescence, 18 h. Potency, µM (doses to about 46.1 µM), for inactives: top-dose activity change, negative = cytotoxicity, hits mostly cytotoxic. 0.76% of 410,000 active. AID 588856; note: potency is the fitted concentration of half-maximal effect
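CellTiter-Glo luminescence gave cytotoxicity after 18 hours at 37 degrees C. The cells were HepG2 CAGA-GFP in 1% FBS DMEM, stimulated with 500 pg/mL TGF-beta after compound addition. %Activity was normalised to no-cell wells (complete cell-killing) and DMSO (no toxicity), and curves were fitted and classified.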
* hit, by the source's call. Shown are actives, neighbours in structure and some others; about 19% of the full set was active somewhere. Unless noted, calls come from the whole dose curve; as a rule, active = well fitted curve in the direction sought with a large enough effect; inconclusive = small, poorly fitted or top-dose-only effect, or another doubt; inactive = no such curve, though single readings can be large; an effect the other way counts as inactive or inconclusive.

For CN(c1ccc(C(=O)Nc2ccccn2)cc1)S(=O)(=O)c1ccccc1 the results were ASM inhibitor -3.2%, DT40 TDP1 CPT -29.6%, TGFb SMAD3 inh 1.5%, TDP1 cell noCPT -29.7%, IL1B secr inh 11.8 and HepG2 viability 0.5%.
For CC(C)OCCCN1C(=O)c2[nH]nc(-c3ccccc3O)c2C1c1cccc(Cl)c1 (stereo not drawn) the results were ASM inhibitor -25.9%, DT40 TDP1 CPT 18.4µM*, TGFb SMAD3 inh inconclusive, TDP1 cell noCPT 23.1µM*, IL1B secr inh inconclusive and HepG2 viability -87.5%.
Screening O=C(Nc1nnc(-c2ccco2)s1)C1CCCCC1 returned ASM inhibitor 1.7%, DT40 TDP1 CPT -11.5%, TGFb SMAD3 inh 14.2%, TDP1 cell noCPT -17.1%, IL1B secr inh -19.7 and HepG2 viability -5.6%.
Screening N#CCCn1c(=O)c(CCc2ccccc2)nc2cnc(Nc3ccccc3)nc21 returned DT40 TDP1 CPT -1.8% and TDP1 cell noCPT -20.7%.
Screening N=c1n(CCN2CCCCC2)c2ccccc2n1CC(O)c1cccc(Br)c1 (stereo not drawn) returned ASM inhibitor -3.7%, DT40 TDP1 CPT 14.6µM*, TGFb SMAD3 inh -4.6%, TDP1 cell noCPT 16.4µM*, IL1B secr inh -6.2 and HepG2 viability -96.6%.
Screening Cc1ccc(S(=O)(=O)Nc2c(C)n(C)n(-c3ccccc3)c2=O)cc1C(=O)NCc1ccco1 returned ASM inhibitor 0.6%, DT40 TDP1 CPT -81.6%, TGFb SMAD3 inh 4.1%, TDP1 cell noCPT inconclusive, IL1B secr inh -10.0 and HepG2 viability -1.2%.
Screening COc1cc(/C=N/NC(=O)CCC(=O)Nc2ccc(Br)cc2)ccc1O returned ASM inhibitor 41.2%, DT40 TDP1 CPT 4.7%, TGFb SMAD3 inh -2.3%, TDP1 cell noCPT -17.1%, IL1B secr inh 2.9 and HepG2 viability 4.3%.
Cn1c(N)c(N=O)c(=O)n(C)c1=S was read as ASM inhibitor -3.9%, DT40 TDP1 CPT -9.3%, TGFb SMAD3 inh 10.4%, TDP1 cell noCPT inconclusive, IL1B secr inh 7.8 and HepG2 viability 0.2%.
Screening COc1ccc(-c2noc(N3CCC(C(=O)Nc4cc(OC)c(OC)c(OC)c4)CC3)n2)cc1 returned ASM inhibitor -5.4%, DT40 TDP1 CPT -7.4%, TGFb SMAD3 inh -13.9%, TDP1 cell noCPT -12.9%, IL1B secr inh 0.0 and HepG2 viability 1.8%.
`COc1ccccc1OCC(=O)N(Cc1ccc(N(C)C)cc1)CC1CCCO1` (stereo not drawn) gave DT40 TDP1 CPT 23.1µM*, TGFb SMAD3 inh -14.5%, TDP1 cell noCPT 14.6µM* and HepG2 viability -3.5%.
`COc1cc(CC2COC(=O)C2(O)Cc2ccc(O)c(OC)c2)ccc1O` (stereo not drawn) gave ASM inhibitor 1.6%, DT40 TDP1 CPT 11.6µM*, TGFb SMAD3 inh -21.8%, TDP1 cell noCPT 9.2µM*, IL1B secr inh 39.8 and HepG2 viability -20.3%.
Screening Cn1cncc1C#Cc1c(-c2ccc(S(C)(=O)=O)cc2)sc2ccccc12 returned ASM inhibitor inactive, DT40 TDP1 CPT 13µM*, TGFb SMAD3 inh 31.3%, TDP1 cell noCPT 11.6µM*, IL1B secr inh 7.7 and HepG2 viability 0.5%.
CCS(=O)(=O)Nc1ccc(C2=NN(C(=S)Nc3ccccc3)C(c3ccco3)C2)cc1 (stereo not drawn) was read as ASM inhibitor inactive, DT40 TDP1 CPT 16.4µM*, TGFb SMAD3 inh -2.0%, TDP1 cell noCPT 16.4µM*, IL1B secr inh -13.6 and HepG2 viability -3.7%.
COc1ccc(-c2nc3cc(C)c(Br)c(C)n3c2CC2CCCCC2)cc1OC was read as DT40 TDP1 CPT 2.4%, TDP1 cell noCPT inconclusive and IL1B secr inh 17.0.
Screening CCc1ccc(OCCCC(=O)Nc2nnc(C3CCCO3)s2)cc1 (stereo not drawn) returned ASM inhibitor -0.8%, DT40 TDP1 CPT 3.9%, TGFb SMAD3 inh 3.4%, TDP1 cell noCPT -16.4%, IL1B secr inh 15.2 and HepG2 viability -25.2%.
For CCOC(=O)c1ccc(Oc2nc(N(C)C)nc(N(C)C)n2)cc1 the results were ASM inhibitor -3.4%, DT40 TDP1 CPT -23.5%, TGFb SMAD3 inh -2.5%, TDP1 cell noCPT inconclusive, IL1B secr inh -11.1 and HepG2 viability 4.6%.
`COc1ccc(NC(=O)c2ccc3c(c2)c(C)c(C)n3Cc2ccc(F)cc2)c(OC)c1` gave DT40 TDP1 CPT 18.4µM*, TGFb SMAD3 inh 0.0%, TDP1 cell noCPT 20.6µM* and HepG2 viability -32.7%.
Screening COc1cc(/C=C/c2noc(-c3ccccc3O)n2)cc(OC)c1OC returned ASM inhibitor 1.0%, DT40 TDP1 CPT 1.9%, TGFb SMAD3 inh inconclusive, TDP1 cell noCPT inconclusive, IL1B secr inh 13.9 and HepG2 viability -7.9%.
COc1ccccc1S(=O)(=O)N(C)C[C@H]1OCc2cn(nn2)CCCC(=O)N([C@H](C)CO)C[C@@H]1C was read as DT40 TDP1 CPT -0.2%, TGFb SMAD3 inh 4.6%, TDP1 cell noCPT 2.7%, IL1B secr inh 14.2 and HepG2 viability -1.9%.
`COc1cc2c(cc1OC)-c1c(OC)c(OC)cc3ccnc(c13)C2=O` gave ASM inhibitor -7.0%, DT40 TDP1 CPT 4.11µM*, TGFb SMAD3 inh 12.4%, TDP1 cell noCPT 4.11µM*, IL1B secr inh inconclusive and HepG2 viability -27.4%.
`Cc1cc[n+](CC(=O)c2ccc(NC(=O)c3ccccc3)cc2)c2ccccc12` gave ASM inhibitor -2.5%, DT40 TDP1 CPT 8.2µM*, TGFb SMAD3 inh -6.9%, TDP1 cell noCPT 3.66µM*, IL1B secr inh inconclusive and HepG2 viability -26.5%.
`CCCCCCSc1ccc(-c2nc3ccc(C)cn3c2NCCCC)cc1OC` gave DT40 TDP1 CPT 11.6µM*, TDP1 cell noCPT 9.2µM* and IL1B secr inh -23.8.
`COc1ccccc1NC(=O)C(Cc1ccccc1)NS(=O)(=O)c1ccc2c(c1)c(=O)n(C)c(=O)n2C` (stereo not drawn) gave DT40 TDP1 CPT 23.1µM*, TGFb SMAD3 inh inconclusive, TDP1 cell noCPT inconclusive and HepG2 viability -31.0%.
Screening COc1ccc2[nH]c(=O)c(CNc3ccccc3OC)cc2c1 returned ASM inhibitor 21.4%, DT40 TDP1 CPT 6.51µM*, TGFb SMAD3 inh -27.8%, TDP1 cell noCPT 13µM*, IL1B secr inh -11.6 and HepG2 viability -20.4%.

Assay outcomes as filed in PubChem.
